Source: PubChem (National Center for Advancing Translational Sciences (NCATS))
Sfp inh = qHTS Assay for Inhibitors of Bacillus subtilis Sfp phosphopantetheinyl transferase (PPTase); 4'-phosphopantetheinyl transferase ffp (Bacillus subtilis), Q9F4F7; Biochemical Sfp PPTase activity, qHTS; Potency, µM, usual class: inhibitors; 310,000 compounds, 3.5% hits; AID 1490, 2009;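 note: the enzyme is Sfp with the accession as filed and its product quenches rhodamine fluorescence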
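Buffer: 50 mM Hepes-Na pH 7.6, 10 mM MgCl2, 0.01% Nonidet P-40, 0.01% BSA. Enzyme 15 nM, pre-exposed to compound 15 min; substrates then added and fluorescence change tracked over 30 min.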
KAT2A inh = qHTS Assay for Inhibitors of GCN5L2; Histone acetyltransferase KAT2A (Homo sapiens), Q92830; Potency, µM (top dose mostly 58.9 µM), most hits filed as inhibitors; 390,000 compounds, 0.21% hits; GCN5L2 HAT assay, ThioGlo1 CoA-SH fluorescence
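qHTS, 1536-well. 20nM enzyme, pH 7.5 HEPES/EDTA/Tween-20 buffer; 15 min compound preinc., RT. Start: 75uM H3(1-25), 70uM AcCoA, 50uM ThioGlo1. Read Ex340/Em540 at t=0 (autofluorescence flag) and t=20 min.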
GLS inhibitor = qHTS for Inhibitors of Glutaminase (GLS); AID 624170, 2012; GLS enzymatic activity, qHTS titration; Potency, µM (titrated, usually from 45.5 µM), actives largely listed as inhibitors; 410,000 compounds, 0.21% hits
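Two-point fluorescence kinetic (t0, 30 min RT) for hKGA; glutamate detected via glutamate oxidase–HRP–Amplex Red. Substrate: 1 mM L-glutamine solution; buffer 45 mM KH2PO4, pH 8.2.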
VDR inhibitor = Inhibitors of the vitamin D receptor (VDR): qHTS. Vitamin D3 receptor (Homo sapiens), P11473. VDR-SRC2-3 peptide fluorescence polarization, 2 h. Potency, µM, hits mostly inhibitors. 400,000 compounds, 0.93% hits
Target sequence (P11473 whole entry, looked up): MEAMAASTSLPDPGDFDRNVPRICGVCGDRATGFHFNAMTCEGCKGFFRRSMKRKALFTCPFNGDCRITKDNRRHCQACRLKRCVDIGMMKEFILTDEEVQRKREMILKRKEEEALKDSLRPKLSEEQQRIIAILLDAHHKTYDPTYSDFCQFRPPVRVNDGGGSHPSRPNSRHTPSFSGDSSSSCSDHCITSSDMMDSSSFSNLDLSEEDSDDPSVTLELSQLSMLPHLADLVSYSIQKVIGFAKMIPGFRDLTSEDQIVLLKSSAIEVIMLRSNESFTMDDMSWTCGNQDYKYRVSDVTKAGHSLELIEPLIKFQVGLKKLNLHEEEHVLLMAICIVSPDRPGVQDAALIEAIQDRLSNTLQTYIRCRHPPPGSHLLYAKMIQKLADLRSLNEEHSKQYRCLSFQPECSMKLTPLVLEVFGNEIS
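Reagent solutions, kept cold and dark, are dispensed first; compounds are then pinned in at 23 nl, plates briefly spun, and incubated 2 h at ambient temperature. Inhibition of VDR–SRC2-3 peptide binding is read by fluorescence polarization.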
rTrxR1 inhibitor = qHTS Assay for Inhibitors of Mammalian Selenoprotein Thioredoxin Reductase 1 (TrxR1): qHTS. Thioredoxin reductase 1, cytoplasmic (Rattus norvegicus), O89049. recombinant rTrxR1, NADPH fluorescence consumption, selenite substrate. Potency, µM (titrated, usually from 114 µM), most hits filed as inhibitors. 390,000 compounds, 1% hits. AID 588453, 2011; note: nearly all actives have a fitted effect of over 65% in size
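Rat TrxR1 (90 nM in the dispensed reagent) was pre-reduced with 400 uM NADPH for 5 min at room temperature, then incubated with compound for 15 min. After 400 uM selenite was added, NADPH fluorescence (Ex 340/Em 450 nm) was followed for 8 min.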
TrxR1 substrate = qHTS Assay for Substrates of Mammalian Selenoprotein Thioredoxin Reductase 1 (TrxR1): qHTS. AID 588456, 2011. Potency, µM (titrated, usually from 114 µM). Thioredoxin reductase 1, cytoplasmic (Rattus norvegicus), O89049. purified TrxR1 substrate turnover, NADPH consumption readout. 390,000 compounds, 0.01% hits; note: nearly all actives have a fitted effect of over 50% in size
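Rat TrxR1, dispensed at 90 nM, was prereduced with 400 uM NADPH (final) for 5 min at ~22 deg C, then incubated with compound 15 min before 400 uM selenite. A first-read NADPH fluorescence drop versus no-compound background flagged substrates.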
Each line names hits and unclear results; the compound was inactive in the other large screens; ! = not active in a repeat. This is a sample that favours compounds with a hit; in the whole collection about 3.8% have one here. Calls come from the whole dose curve; as a rule, active = well fitted curve in the direction sought with a large enough effect; inconclusive = small, poorly fitted or top-dose-only effect, or another doubt; inactive = no such curve, though single readings can be large; an effect the other way counts as inactive or inconclusive.

O=C(c1ccc2nc(-c3ccco3)c(-c3ccco3)nc2c1)N1CCC2(CC1)OCCO2	Sfp inh 8.9µM, VDR inhibitor inconclusive, rTrxR1 inhibitor 4.5µM
S=C=NCc1ccccc1	VDR inhibitor 39.8µM (no result: GLS inhibitor, rTrxR1 inhibitor, TrxR1 substrate)
N#CCCn1cc(C=C2C(=O)NC(=O)NC2=O)c(-c2ccccc2)n1	none
CCCCn1c(O)c(C(C)=NCCc2ccccc2)c(=O)[nH]c1=O	none
COc1ccc(C(c2nnnn2-c2ccc(OC)cc2)N2CCC3(CC2)C(=O)NCN3c2ccccc2)cc1 (configuration not stated)	none (no result: Sfp inh, KAT2A inh, VDR inhibitor, rTrxR1 inhibitor, TrxR1 substrate)
Clc1ccc(C[n+]2c(-c3ccccc3)cc(-c3ccccc3)cc2-c2ccccc2)cc1	none (no result: Sfp inh)
COC(=O)C1=C(c2ccc(OC)c(OC)c2)C[C@@H]2CC[C@H]1N2C(=O)N1CCC(C)CC1	none (no result: Sfp inh)
C[C@@H](N)Cn1ccc2cc(F)c(Cl)cc21	none (no result: GLS inhibitor, rTrxR1 inhibitor, TrxR1 substrate)
CC1=C(/C=C/c2ccccc2)CCN(C)C1	none
Cc1cc(C)cc(N2C(=O)NC(=O)/C(=C\c3cccn3-c3ccccc3)C2=O)c1	none
COc1ccc(CN2CCNCC2)cc1	rTrxR1 inhibitor 35µM
C/C1=C\[C@@H](C)C/C=C/[C@H]2[C@@H]3O[C@]3(C)[C@@H](C)[C@H]3[C@H](Cc4c[nH]c5ccccc45)NC(=O)[C@]32C(=O)/C=C/C(=O)[C@@H]1O	Sfp inh 12.6µM, VDR inhibitor inconclusive, rTrxR1 inhibitor inconclusive
Cc1ccc(N2C(=O)/C(=C/c3ccc(CN(CCC#N)S(C)(=O)=O)o3)C(=O)NC2=S)cc1	Sfp inh 20µM, GLS inhibitor 11µM, VDR inhibitor inconclusive, rTrxR1 inhibitor 10µM
Cn1cccc1/C=C1\C(=O)NC(=O)N(Cc2ccccc2Cl)C1=O	none
CCCN1CCc2cc(O)cc3c2C1Cc1ccc(O)c(O)c1-3 (configuration not stated)	Sfp inh 35.5µM, VDR inhibitor 25.1µM, rTrxR1 inhibitor inconclusive (no result: GLS inhibitor, TrxR1 substrate)
O=C(O)c1cc(Oc2ccc([N+](=O)[O-])cc2)cc(Oc2ccc([N+](=O)[O-])cc2)c1	KAT2A inh inconclusive, VDR inhibitor 44.7µM (no result: GLS inhibitor, rTrxR1 inhibitor, TrxR1 substrate)
CCCCCCC(=O)O[C@H]1CC[C@H]2[C@@H]3CCC4CC(=O)C=C(C)[C@]4(C)[C@H]3CC[C@]12C (some centres not stated)	none (no result: rTrxR1 inhibitor, TrxR1 substrate)
Cc1cccc(-n2c(O)c(C=Nc3ccc(Br)cn3)c(=O)[nH]c2=O)c1	GLS inhibitor inconclusive, VDR inhibitor 20µM
C=C1C2[C@H](OC(C)=O)[C@@H]3CC(=O)[C@]4(C)OC[C@@]3(C)[C@@]4(O)[C@@H](OC(C)=O)[C@H](OC(C)=O)[C@@]2(COC(=O)c2ccccc2)[C@@H](OC(C)=O)C[C@@H]1O (some centres not stated)	none
c1ccc(CN2CCNCC2)cc1	none (no result: Sfp inh, KAT2A inh, VDR inhibitor, rTrxR1 inhibitor, TrxR1 substrate)
COc1cc2c(cc1OC)[C@@H]1C(=O)c3ccc4c(c3O[C@@H]1CO2)C[C@H](C(C)C)O4	none
C=CCN1C(=O)/C(=C/c2ccc(N3CCOCC3)o2)C(=O)NC1=S	rTrxR1 inhibitor inconclusive
Cc1cccc(N2C(=O)NC(=O)/C(=C\c3ccc(N4CCOCC4)cc3)C2=O)c1	Sfp inh 25µM, rTrxR1 inhibitor inconclusive
COc1cc(/C=C/C(=O)c2c(O)n(CCc3ccccc3)c(=O)[nH]c2=O)ccc1O	VDR inhibitor 44.7µM, rTrxR1 inhibitor inconclusive
COc1ccc(N2C(=O)/C(=C/c3ccc(N(C)C)o3)C(=O)NC2=S)cc1	rTrxR1 inhibitor inconclusive
CCC1(C)CC(C(N)=S)CCO1 (configuration not stated)	Sfp inh 4.5µM, KAT2A inh inconclusive, GLS inhibitor inconclusive, VDR inhibitor 20µM
O=[N+]([O-])/C=C/c1c(Cl)cccc1Cl	GLS inhibitor 7.94µM, VDR inhibitor 20µM, rTrxR1 inhibitor inconclusive (no result: Sfp inh, KAT2A inh)
